TDP1 cell CPT: DT40-hTDP1 cell growth loss with CPT. chicken DT40 Tdp1-/-;hTDP1 cells + 20 nM CPT, ATP luminescence, 48 h. Potency, µM (titrated, usually from 46.2 µM), inactives show at the highest dose activity change, negative = growth inhibition, hits mostly inhibitors. hit rate 12% among 420,000. AID 686979; also: % is scaled to controls: 0 for no effect and ±100 for the full control effect; nearly all actives have a fitted effect of over 55% in size
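Chicken DT40 Tdp1-/- cells stably complemented with human TDP1 were seeded at 400 cells/well in medium containing 20 nM camptothecin, exposed to pin-transferred compounds, and grown at 37 °C for at least 48 hr. Viability was read as ATP luminescence.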
HT1080-NT tox: kills 2HG-producing HT-1080-NT fibrosarcoma cells; Potency, µM (doses to about 46.1 µM), for the others: at the highest dose activity, negative = less viability, most hits filed as cytotoxic; AID 686970; HT-1080-NT fibrosarcoma viability, CellTiter-Glo ATP luminescence, 48 h; hit rate 1.6% among 360,000;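 also: NT is the 2HG producing partner of a matched IDH1 knockdown line; 0% = DMSO-treated cells and -100% = media-only wells without cells; nearly all actives have a fitted effect of over 55% in size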
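Read-out is CellTiter-Glo luminescence after 10 minutes at room temperature, following 48 hours' compound treatment of HT-1080-NT cells (750 cells/well, RPMI, 5% FBS, 37 degrees C).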
DT40 TDP1 no CPT: qHTS for Inhibitors of human tyrosyl-DNA phosphodiesterase 1 (TDP1): qHTS in cells in absence of CPT | DT40 Tdp1-/- hTDP1 cells, no CPT, ATP luminescence, 48 h | Potency, µM (titrated, usually from 46.2 µM), inactives show top-dose activity change, negative = growth inhibition, hits mostly inhibitors | hit rate 15% among 420,000; also: % is scaled to controls: 0 for no effect and ±100 for the full control effect; nearly all actives have a fitted effect of over 55% in size
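Luminescent ATP content (CellTiter-Glo) served as the growth readout. Knockout chicken DT40 cells expressing human TDP1 were exposed to compounds without camptothecin for a minimum 48 hr at 37 °C.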
TGFb SMAD3 inh: TGF-b pathway inhibition | HepG2 CAGA-GFP TGF-b/SMAD3 reporter, GFP fluorescence, 18 h; TGF-beta stimulated, 500 pg/mL final | Potency, µM (titrated, usually from 46.1 µM), without a hit: at the highest dose activity, negative = inhibition, hits mostly inhibitors | hit rate 1.2% among 410,000 | AID 588855; also: % is scaled to controls: 0 for no effect and ±100 for the full control effect; nearly all actives have a fitted effect of over 65% in size
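Read-out: total well GFP (ex488/em500-530) summed from mean per-cell fluorescence. Cells: HEPG2 CAGA-GFP, 1% FBS DMEM, 18 h at 37 degrees C with 500 pg/mL final TGF-beta. Unstimulated wells served as the full-inhibition control; stimulated DMSO wells = 0%.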
HepG2 viability: kills HepG2 cells in TGF-b inhibitor counter-screen | AID 588856 | Potency, µM (highest dose often 46.1 µM), for inactives: at the highest dose activity change, negative = cytotoxicity, actives largely listed as cytotoxic | hit rate 0.76% among 410,000 | HepG2 CAGA-GFP viability, ATP luminescence, 18 h
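HepG2 CAGA-GFP cells (1000/well, DMEM with 1% FBS) received compound, then TGF-beta at 500 pg/mL final, and were incubated 18 hours at 37 degrees C. Viability was read by CellTiter-Glo luminescence. Media-only wells were set as complete cell-killing and DMSO as no toxicity.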
HT1080 IDH1KD tx: toxicity to HT-1080 IDH1 knockdown cells (counter line). HT-1080 IDH1 knockdown viability, ATP luminescence, 48 h. Potency, µM (highest dose often 46.1 µM), inactives show top-dose activity, negative = toxicity, usual class: cytotoxic. hit rate 2% among 360,000;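 also: 0% = DMSO wells and -100% = cell-free medium wells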
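Knockdown cells (IDH1KD HT-1080) received compounds 2 h after plating at 750 cells/well and were kept 48 h at 37 °C in 5% FBS RPMI. A CellTiter-Glo luminescence read gave % activity for curve fitting.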
* = called active by the depositor; ? = inconclusive; · = no result shown; [ ] = dose if it differs, or a comment. Hits are enriched below; roughly 17% of the tested compounds scored in any of these assays. Calls follow the shape of the dose curve; as a rule, active = well fitted curve in the direction sought with a large enough effect; inconclusive = small, poorly fitted or top-dose-only effect, or another doubt; inactive = no such curve, though single readings can be large; an effect the other way counts as inactive or inconclusive. Potency is read from the fitted curve at half-maximal effect.

SMILES	TDP1 cell CPT	HT1080-NT tox	DT40 TDP1 no CPT	TGFb SMAD3 inh	HepG2 viability	HT1080 IDH1KD tx
COC(=O)Cc1c[nH]c2cccc(OCC(O)CN(Cc3ccccc3)C(C)C)c12 (stereo unspecified)	?	-9%	?	-22%	-27%	-21%
COc1ccc(-c2oc(=O)c3cc(OC)c(OC)cc3c2/C=C/c2cccc([N+](=O)[O-])c2)cc1	8.2µM*	2%	9.2µM*	-11%	-23%	-2%
COc1ccc(Cl)cc1N=C1NC(=O)CC(C(=O)Nc2ccccc2C(F)(F)F)S1 (stereo unspecified)	·	·	·	-2%	-2%	·
COc1ccc(C2CC(c3ccccc3Br)=NN2c2ccc(S(N)(=O)=O)cc2)cc1 (stereo unspecified)	-16%	?	-16%	?	13µM*	?
C1=Cc2ccccc2/C1=C(\Cc1ccncc1)Oc1ccncc1	11µM*	·	14µM*	-7%	-37%	·
COc1ccccc1-n1c(=O)oc2ccc(Cl)cc2c1=O	?	2.9µM*	16µM*	?	-16%	2.9µM*
CC(=O)Nc1cc(C(=O)N2CC3(C)CC2CC(C)(C)C3)cc2ncn(CCc3ccccn3)c12 (stereo unspecified)	?	·	23µM*	·	·	·
OC(COCC(F)(F)C(F)(F)C(F)(F)C(F)F)Cn1c2ccc(Cl)cc2c2cc(Cl)ccc21 (stereo unspecified)	3.7µM*	?	2.6µM*	10µM*	-117%	?
CC1=NN(c2cccc(C(=O)O)c2)C(=O)/C1=C\C=C/c1ccccc1	0.58µM*	?	1.3µM*	?	-58%	?
CCC1=CC(c2ccccc2)n2ncnc2N1 (stereo unspecified)	0%	11%	6%	-5%	-11%	0%
COc1ccc(CNC(=O)C2CCN(S(=O)(=O)c3ccc4c(c3)CC(C)N4C(=O)C3CC3)CC2)cc1 (stereo unspecified)	1%	-6%	7%	-27%	-3%	-15%
Cc1ccc(NS(=O)(=O)c2ccc(Cl)c(NC(=S)NC(=O)C3CCCCC3)c2)cc1Cl	23µM*	?	?	?	11µM*	?
COC(=O)COc1ccc(-c2ccccc2)cc1C=O	?	-7%	23µM*	-7%	-3%	-14%
CCCCc1ccc(NC(=O)CSc2nc(=O)n(CCN(CC)CC)c3c2CCCC3)cc1	?	?	23µM*	-19%	-43%	?
COc1cccc(C#Cc2c(C=O)n(C)c3ccccc23)c1	16µM*	-19%	16µM*	?	-3%	?
CCOC(=O)c1c(C)oc2ncnc(N3CCN(c4ccccc4OC)CC3)c12	?	·	16µM*	1%	7%	·
Nc1nc(NCCCN2CCOCC2)nc(Nc2ccc(F)cc2)c1[N+](=O)[O-]	?	-16%	?	?	-19%	-21%
CC1(C(=O)NCc2ccccc2Br)CCN1C(=O)C1(c2ccc(Cl)cc2)CC1 (stereo unspecified)	?	3%	?	?	-4%	-1%
CCc1ccc(-c2cc(C(=O)O)c3ccccc3n2)s1	-13%	-19%	?	0%	-26%	-11%
OC(CN1CCN(c2cccc(C(F)(F)F)c2)CC1)c1c[nH]c2ccccc12 (stereo unspecified)	?	?	23µM*	?	-99%	?
COc1ccc(C2CC(c3ccccc3F)=NN2c2ccc(S(N)(=O)=O)cc2)cc1 (stereo unspecified)	?	-7%	-27%	?	-20%	-4%
COc1ccc(CNC(=S)Nc2ccc3nc(N4CCN(C)CC4)cc(C)c3c2)cc1	?	16µM*	?	?	-51%	?
COc1cccc2sc3ccc(C#CC4(N)CCCCC4)cc3c(=O)c12	16µM*	-15%	15µM*	?	-98%	-14%
CCOC(=O)[C@]12CCC=C1N(CCC1=CCCCC1)C(=O)[C@H](CC(=O)NCc1ccccc1)C2	?	2%	?	·	·	-1%
C=CCN(CC=C)S(=O)(=O)c1ccc2nc(NC(=O)C(C)C)sc2c1	5.8µM*	3.7µM*	2.6µM*	-2%	-4%	7.3µM*
SMILES	TDP1 cell CPT	HT1080-NT tox	DT40 TDP1 no CPT	TGFb SMAD3 inh	HepG2 viability	HT1080 IDH1KD tx
CCOC(=O)N1CCN(C(c2cc3ccccc3o2)c2nnnn2C(C)(C)C)CC1 (stereo unspecified)	-5%	10%	?	·	·	3%
CCCCn1c(SCC(=O)Nc2cc(C(F)(F)F)cc(C(F)(F)F)c2)nnc1C(CC)N(C)C (stereo unspecified)	23µM*	-25%	21µM*	66%	-10%	-23%
COc1cc(C(=O)NCCOc2ccc(Cl)cc2)ccc1OCc1c(C)noc1C	-25%	-6%	?	-29%	5%	-12%
COc1cc2c(C#CCCO)c(-c3ccsc3)oc(=O)c2cc1OC	?	-12%	8.2µM*	?	-5%	-8%
Cc1sc2ncnc(N[C@@H](Cc3c[nH]c4ccccc34)C(=O)O)c2c1C	-17%	9%	-29%	0%	-18%	9%
O=C(c1c(F)cccc1F)N1CCCC(c2nc(-c3ccc(F)cc3)no2)C1 (stereo unspecified)	23µM*	-23%	16µM*	?	-54%	-1%
CN(C)c1ccc(N=Nc2ccccc2C(=O)OCC(=O)NC2CCCC2)cc1	26µM*	-15%	?	?	-69%	-6%
CCCCSc1nnc(-c2ccc(C)cc2)c2ccccc12	21µM*	0%	18µM*	-19%	-34%	0%
CC1Cc2ccccc2N1C(=O)CSc1nnc(N)s1 (stereo unspecified)	-3%	27%	2%	-3%	0%	24%
Cc1csc(-c2ccc3cc(Cl)cc(Cl)c3n2)n1	2%	7%	-29%	-18%	1%	16%
C=CCOc1ccc(CN(C)C(=O)CNC(=O)c2ccc(-c3ccccc3)cc2)cc1	?	-26%	21µM*	?	-26%	?
Cc1cc(Cl)ccc1NS(=O)(=O)c1ccc2c(c1)CC(C)N2C(=O)C1CCC1 (stereo unspecified)	18µM*	·	16µM*	11µM*	-22%	·
O=C(CSc1nccn1Cc1ccc(F)cc1)Nc1nc2ccccc2s1	18µM*	·	23µM*	?	-20%	·
COc1ccc(S(=O)(=O)N2CCOCC2)cc1C(=O)N(C)Cc1ccccc1F	-6%	5%	-21%	-18%	-12%	3%
COc1ccc(CCNC(=O)C(=O)NCC(c2cccs2)S(=O)(=O)c2ccc(C)cc2)cc1 (stereo unspecified)	?	·	9.2µM*	0%	-16%	·
CC(=O)N1CCCc2cc(S(=O)(=O)N3CCC(N(C)C(C)C)CC3)ccc21	-1%	·	0%	-2%	-7%	·
CCC(C)N(C(=O)c1csnn1)C(C(=O)NCc1ccc(F)cc1)c1ccccc1F (stereo unspecified)	-28%	21%	?	-15%	-9%	29%
